Screening results as filed in PubChem BioAssay.
IL1B secr inh = inhibitors of inflammasome signaling (IL-1 beta secretion); THP-1 LPS/ATP IL-1B secretion, AlphaLISA, 16 h; active compounds read low; activity change, % at 57.5 µM; hit rate 4.7% among 360,000; in the data active = activity change below about -50%; inconclusive = mostly about -30% to -49%
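Secreted IL-1B measured by AlphaLISA bead assay after 16 h compound exposure of THP-1 cells; compounds (final up to 57.5 uM) added 1 h before LPS (250 ng/mL) and ATP (1.25 mM) stimulation; lower signal means less secretion.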
DT40 TDP1 CPT = growth inhibition of DT40 Tdp1-/-;hTDP1 cells with camptothecin (screen for TDP1 inhibitors) | chicken DT40 Tdp1-/-;hTDP1 cells + 20 nM CPT, ATP luminescence, 48 h | Potency, µM (doses to about 46.2 µM), actives largely listed as inhibitors | hit rate 12% among 420,000 | AID 686979; note: nearly all actives have a fitted effect of over 55% in size
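Chicken DT40 Tdp1-/- cells stably complemented with human TDP1 were seeded at 400 cells/well in medium containing 20 nM camptothecin, exposed to pin-transferred compounds, and grown at 37 °C for at least 48 hr. Viability was read as ATP luminescence.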
uPA generation = cell surface uPA generation inhibition; cell surface uPA generation assay, qHTS; Potency, µM (series often up to 38.3 µM), actives largely listed as inhibitors; hit rate 0.31% among 330,000; AID 540303; active = well fitted inhibition curve with a large enough effect; inconclusive = small, poorly fitted or top-dose-only effect; inactive = no such curve, though single readings can be large or run the other way; tested in mouse RAW 264.7 cells; note: nearly all actives have a fitted effect of over 55% in size
HT1080-NT tox = kills 2HG-producing HT-1080-NT fibrosarcoma cells | HT-1080-NT fibrosarcoma viability, CellTiter-Glo ATP luminescence, 48 h | Potency, µM (titrated, usually from 46.1 µM), hits mostly cytotoxic | hit rate 1.6% among 360,000;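 note: NT is the 2HG producing partner of a matched IDH1 knockdown line; nearly all actives have a fitted effect of over 55% in size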
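Viability by CellTiter-Glo luminescence after 48 h compound exposure at 37C of HT-1080-NT cells (750/well, RPMI, 5% FBS). % activity scaled between DMSO wells and medium-only wells, then curve-fitted and categorized by curve class.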
HT1080 IDH1KD tx = HT-1080 IDH1 knockdown cell toxicity (counter line); hit rate 2% among 360,000; HT-1080 IDH1 knockdown viability, ATP luminescence, 48 h; AID 686971; Potency, µM (doses to about 46.1 µM), most hits filed as cytotoxic
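% activity derives from luminescence (CellTiter-Glo), normalised to DMSO and no-cell wells. HT-1080-IDH1KD cells, 750/well, had 48 h compound exposure at 37 °C.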
TDP1 cell noCPT = qHTS for Inhibitors of human tyrosyl-DNA phosphodiesterase 1 (TDP1): qHTS in cells in absence of CPT; DT40 Tdp1-/- hTDP1 cells, no CPT, ATP luminescence, 48 h; Potency, µM (doses to about 46.2 µM), hits mostly inhibitors; hit rate 15% among 420,000; AID 686978, 2013; note: nearly all actives have a fitted effect of over 55% in size
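No-CPT arm: Tdp1-/-;hTDP1 DT40 cells (400/well) plus compounds, incubated ≥48 hr at 37 °C. Readout CellTiter-Glo luminescence.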
A number is an active result; i = inactive; ? = inconclusive; nt = not tested or not shown; [ ] = remark or other dose. Hits are enriched below; roughly 19% of the tested compounds scored in any of these assays. Unless noted, calls come from the whole dose curve; as a rule, active = well fitted curve in the direction sought with a large enough effect; inconclusive = small, poorly fitted or top-dose-only effect, or another doubt; inactive = no such curve, though single readings can be large; an effect the other way counts as inactive or inconclusive.

SMILES	IL1B secr inh	DT40 TDP1 CPT	uPA generation	HT1080-NT tox	HT1080 IDH1KD tx	TDP1 cell noCPT
Cc1cccc(Nc2ccc(C(=O)N3CCOCC3)cn2)c1	i	i	i	i	i	i
Cc1cc(C(C)(C)C)oc1C(=O)OCC(=O)NC1CCCCC1	i	?	?	i	i	?
NC(c1csc(Nc2cc(NCCCO)ncn2)n1)c1ccccc1Cl (stereo not given)	-55.9	?	nt	?	?	?
O=C1/C(=C/C=C/c2ccccc2)Oc2c1ccc(O)c2CN1CCN(CCO)CC1	i	?	?	i	?	?
CCS(=O)(=O)c1nc(S(=O)(=O)c2ccc(Cl)cc2)c(N2CCc3ccccc3C2)s1	i	?	i	i	i	?
COc1ccc(CCNc2nc3c(-c4cccc(C(F)(F)F)c4)nnn3c3ccccc23)cc1OC	nt	?	nt	nt	nt	16µM
O=C(Nc1cccc(NC(=O)c2cccnc2)c1)c1ccccc1	i	i	i	i	i	?
CN1C(=O)CCC(CCC(=O)O)(c2ccccc2O)C1=O (stereo not given)	i	i	i	i	i	i
COc1ccc(N2CCN(S(=O)(=O)CCNC(=O)c3ccc(C(F)(F)F)cc3)CC2)cc1	nt	i	nt	nt	nt	i
CC1CC(C)(C)Nc2ccc(N=O)cc21 (stereo not given)	-105.3	2.31µM	i	14.6µM	18.4µM	1.84µM
C=CCn1c(COc2cc(C)ccc2C(C)C)nnc1SCC(=O)c1c(N)n(C)c(=O)n(C)c1=O	i	?	i	i	i	23.1µM
O=C(COC(=O)c1ccc(F)c([N+](=O)[O-])c1)NC(=O)NCc1ccccc1	-99	21µM	i	i	i	?
COC(=O)c1ccc(-c2cc3onc(-c4ccccc4)c3c(=O)n2C)cc1	i	23µM	i	i	i	?
CCCCn1c(N)c(S(=O)(=O)c2ccc(C)cc2)c2nc3ccccc3nc21	-81.2	i	i	?	?	?
COc1ccc(CC(NC(C)=O)C(=O)NC2CCN(c3ncccc3[N+](=O)[O-])CC2)cc1 (stereo not given)	i	i	i	i	i	i
CCC1CCC(N2CCN(c3ccc([N+](=O)[O-])cc3)CC2)CC1 (stereo not given)	-59.9	?	i	i	?	?
CCCCOc1ccc(C(=O)NCC(=O)NC2CCN(Cc3ccccc3)CC2)cc1	i	23µM	i	i	i	?
CN1OC[C@@H]2CN(S(=O)(=O)c3cc(Cl)cc(Cl)c3)[C@H](c3ccc(-c4ccc(C#N)cc4)cc3)C[C@@H]21	i	?	nt	i	i	20.6µM
O=C(NCc1ccccc1Cl)c1ccc(S(=O)(=O)N2CCCC2)cc1	i	i	i	i	i	i
O=C(N[C@@H](c1ccccc1)[C@H](O)c1ccccc1)[C@@H]1CCCN1C(=O)OCc1ccccc1	i	i	i	i	i	i
COC(=O)/C=c1\sc2ncnn2c1=O	i	5.8µM	i	i	i	13µM
Fc1ccccc1/C=N/Nc1ncnc2ccccc12	i	6.51µM	i	i	?	14.6µM
COc1cccc(C(=O)NC(=O)Nc2ccc(-n3nc(C(F)(F)F)cc3C(F)(F)F)cc2)c1	nt	i	nt	nt	nt	i
O=S(=O)(Cc1ccccc1)C(c1ccccc1)S(=O)(=O)Cc1ccccc1	i	i	nt	i	i	?
COc1cc(Cl)c(NC(=O)C2CCN(S(=O)(=O)c3c(C)noc3/C=C/c3ccccc3F)CC2)c(OC)c1	nt	i	nt	nt	nt	i
SMILES	IL1B secr inh	DT40 TDP1 CPT	uPA generation	HT1080-NT tox	HT1080 IDH1KD tx	TDP1 cell noCPT
Cc1cc(C(C)(C)C)cc(CN2CCN(S(=O)(=O)c3cccs3)CC2)c1O	i	i	nt	i	i	0.184µM
CCc1ccc(OCC(=O)Nc2ccc3c(c2)c2ccccc2n3CC)cc1	nt	?	nt	nt	nt	i
CC(=O)N1CCC[C@H]1C(=O)NCC1Cc2cc(-c3cnccn3)cc(Cl)c2O1 (stereo not given in full)	nt	i	nt	nt	nt	i
CCOC(=O)C1(Cc2cccc(OC)c2)CCN(Cc2ccc(OC)c(O)c2)CC1	?	?	i	i	i	?
CCOc1ccc(NC(=O)Cn2c(=O)cc(C)c3c(C)nn(C)c32)cc1	nt	21µM	nt	nt	nt	8.2µM
Cc1ccc(NC(=S)NC2CCN(Cc3ccccc3)CC2)c(C)c1	-57	?	i	i	i	?
CCOc1ccc(C(=O)NCc2ccco2)cc1	i	?	nt	i	i	i
c1coc(CNc2nc3sc4c(c3c3ncnn23)CCCC4)c1	i	?	i	i	i	12µM
Cc1cccc(NC(=O)CN2C(=O)S/C(=C\c3cc(C)n(C)c3C)C2=O)c1	i	i	i	i	i	18µM
Cc1cccc(NC(=O)CSc2cn(CC(=O)N3CCCC3)c3ccccc23)c1C	nt	i	nt	nt	nt	?
COc1ccc(N2CCN(c3ncnc4sc(C(=O)NCC5CCCO5)c(C)c34)CC2)cc1 (stereo not given)	i	?	i	i	i	23.1µM
N[C@@H](Cn1cc(I)c(=O)n(Cc2ccc(C(=O)O)cc2)c1=O)C(=O)O	nt	i	nt	nt	nt	i
CCCn1c(COc2ccccc2)nc2ccccc21	?	?	i	i	i	?
CCOc1ccc(C(=O)NCC(c2ccc3c(c2)OCO3)N2CCN(c3ccccc3F)CC2)cc1 (stereo not given)	nt	16µM	nt	nt	nt	21µM
CN1/C(=C\C(=O)c2cccnc2)C(C)(C)c2ccccc21	i	i	i	i	i	?
CC(=O)Nc1cccc(Oc2cnc3ccccc3n2)c1	i	i	i	i	i	i
Cc1ccc(NC(=O)CSc2nc3ccccc3c(=O)n2CCCN2CCCCC2)cc1C	i	26µM	i	i	?	?
O=C(Nc1ccc2nc(SCC(=O)N3CCOCC3)sc2c1)c1ccccc1Cl	nt	?	nt	nt	nt	18.4µM
Cc1ccc(NC(=O)CSc2nnc(-c3ccoc3C)n2CCCN(C)C)cc1Cl	-60.8	i	i	i	i	i
CN(Cc1ccc(F)cc1)S(=O)(=O)c1nnc(NC(=O)c2ccc(F)cc2)s1	nt	?	nt	nt	nt	15µM
